# ssDAF-12 act: activates DAF-12 receptor from parasite S. stercoralis; HEK293 ssDAF-12/GRIP1 lit1-tk-luc reporter, luminescence; % of 3 µM dafachronic acid response; activation, % at 6.8 µM; 370,000 compounds, 1% hits; AID 652126;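 active = activation above the mean over all tested compounds plus 3 SD, cut at about 0.9% in these data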;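 note: 0% = DMSO-only wells and 100% = 3 µM delta7-dafachronic acid wells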
# hcDAF12 agonist: H. contortus DAF-12 activation, primary screen; HEK293 hcDAF-12 lit1-tk-luc reporter, luminescence; 0% DMSO, 100% Δ7-dafachronic acid; activation, % at 6.8 µM; 370,000 compounds, 1.4% hits;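 active = activation above the mean of all tested compounds plus 3 SD, cut at about 5.5% in these data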;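 note: 100% = response to 3 µM Δ7-dafachronic acid high control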
# APP 5'UTR act: activates APP 5'UTR luciferase reporter | SH-SY5Y APP 5'UTR luciferase reporter, luminescence; zero percent = DMSO vehicle wells | activation, % at 2 µM | 190,000 compounds, 1% hits | AID 1276;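 active = activation above a set limit, based on mean plus 3 SD of controls, cut at about 140% in these data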
# NF-kB expr up: NF-kB expression increase, human neuronal cells; fold change at 12.5 µM; 190,000 compounds, 1.6% hits; NF-kB reporter expression; active compounds read high; in the data active = fold change above about 3.3
# hgDAF-12 ag: hgDAF-12 agonism, primary luciferase screen; HEK293 GAL4-hgDAF12 UAS-luciferase reporter, agonist luminescence; normalized to butyrate control; activation, % at 6.8 µM; 370,000 compounds, 1.8% hits;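 active = activation above a cutoff set at the mean of all screened compounds plus 3 SD, cut at about 10% in these data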;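 note: 0% = DMSO wells and 100% = sodium butyrate wells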
# * hit, by the source's call; . = no result given. An excerpt weighted towards active compounds, which were near 3.4% of everything screened.
SMILES,ssDAF-12 act,hcDAF12 agonist,APP 5'UTR act,NF-kB expr up,hgDAF-12 ag
O=c1[nH][nH]cc1C=Nc1ccc(Cl)cc1Cl,1.6*,0,-64,1.2,-1
CC(C)c1cc(C(C)C)c(S(=O)(=O)N2CCCC(C(=O)N3CCN(Cc4ccccc4)CC3)C2)c(C(C)C)c1 (stereo not drawn),-1,3,.,.,-2
Cc1nc(NC(=O)c2ccc(Br)o2)sc1C,0,2,121,4.7*,10
COc1ccc(/C(C)=N/Nc2nccnc2Cl)cc1,1,2,.,.,8
O=C(NCCN1C(=O)C2C3C=CC(C3)C2C1=O)c1cc(Cl)cc(Cl)c1 (stereo not drawn),-1,-2,.,.,-1
CC(=O)c1sc(NC(=O)c2cccnc2Cl)nc1C,-1,2,-16,1.5,3
Cc1ccc(S(=O)(=O)C2(C(=O)Nc3ccc(C(C)C)cc3)CC2)cc1,1.0*,-1,16,1.7,8
C/C(=N\NC(N)=O)c1ccc(Cl)cc1,-1,-3,3,0.93,0
Cc1cccnc1NC(=O)COc1ccc2c(c1)CCC2,1.0*,1,.,.,9
Cn1c(=NC(=O)c2ccccc2[N+](=O)[O-])sc2cc(S(C)(=O)=O)ccc21,0,5,178*,1.3,12*
Cc1ccc(Cc2c(-c3ccccc3)nc3c(C)cc(Br)cn23)cc1,0,3,.,.,0
COc1cc(/C=N/OCC(=O)NC2CCCCC2C)ccc1OCc1ccc(Cl)cc1 (stereo not drawn),0,2,141*,5*,11*
CCOC(=O)N1CCN(C(=O)c2cc(-c3ccc(OCC)cc3)nc3ccccc23)CC1,-1,1,-78,3.3*,12*
O=C(CSc1cc(Cl)ccc1Cl)N/N=C/c1ccc[nH]1,-2,-5,.,.,-7
CN(C)S(=O)(=O)c1cccc(C(=O)N/N=C\c2ccccc2[N+](=O)[O-])c1,1,3,.,.,11*
Cc1cc(C)n2cc(CSc3nc4ccccc4s3)nc2n1,0,5.7*,49,2.7,5
COc1cccc(N2CCN(C3C4CC5CC(C4)CC3C5)CC2)c1 (stereo not drawn),-1,1,-8,0.97,7
CC1CCN(C(=O)/C=C/c2ccc(C(C)(C)C)cc2)CC1,-2,1,28,2,2
COc1ccc(-c2nnc(SCC(=O)N/N=C(\C)c3ccc(-c4ccccc4)cc3)n2-c2ccc(C)cc2)cc1,-1,3,.,.,1
O=C(NCC(=O)N1CCCCCCC1)c1ccc(Cl)cc1,-1,3,.,.,12*
COc1ccc(CN(C)CC#Cc2ccccc2)c(OC)c1,-1,0,.,.,1
COC(=O)C1=CC[C@@H](NC(=O)OC(C)(C)C)[C@H](O)[C@H]1O[Si](C)(C)C(C)(C)C,-2,2,.,.,-3
CS(=O)(=O)Nc1ccc(C(=O)NCCc2ccccc2)cc1,0,3,29,1.8,11*
CN1CC=C(c2ccc(C(F)(F)F)cc2)N(c2ccccc2)C1=O,-1,3,.,.,0
COC(=O)c1ccccc1NC(=O)C1CC(=O)N(c2ccccc2)C1 (stereo not drawn),-2,-2,-1,1.2,-3
SMILES,ssDAF-12 act,hcDAF12 agonist,APP 5'UTR act,NF-kB expr up,hgDAF-12 ag
CC(C)(C)c1ccc(-c2nc(-c3ccncc3)no2)cc1,0,2,216*,2.1,6
CCCCc1ccc2nc(NC(=O)c3ccc(Br)o3)sc2c1,-1,1,.,.,11*
O=C(c1cn(CC2CCCCC2)nn1)N1CCN(c2ccc(F)cc2)CC1,-2,-2,.,.,2
CCOC(=O)C(C(=O)Nc1nc2ccccc2s1)C1CCCCC1 (stereo not drawn),0,2,13,0.88,3
COC(=O)c1ccc(NN=Nc2ccc(C)cc2)cc1,1,6.0*,72,1.7,11*
CC1CCN(C(=O)c2cc(-c3ccc4c(c3)OCO4)on2)CC1,0,4,.,.,12*
COC1=C[C@H](C(=O)NC2CCN(Cc3ccccc3)CC2)[C@@]2(C)Cc3ccccc3[C@H]2CC1=O,-2,0,.,.,-1
COc1ccc(Nc2ccc([N+](=O)[O-])cn2)cc1,-1,1,.,.,5
COC(=O)c1cnn(-c2ccc(Cl)cc2)c1/C=N/NC(=S)Nc1ccccc1,-2,-4,.,.,0
C#CCNC(=O)C[C@@H]1C(=O)N(CC=C)C2=CCCCC[C@]21C(=O)OC,-1,1,.,.,-2
Cc1[nH]n(-c2ccccc2)c(=O)c1C(c1ccc(C(=O)O)cc1)c1c(C)[nH]n(-c2ccccc2)c1=O,2.1*,2,20,1.2,-5
CC(C)(C)c1ccc(-c2nnc3n2N=C(c2ccc4ccccc4c2)CS3)cc1,-1,1,.,.,0
Cc1ccc(C)c(-c2nnc(NC(=O)CCS(=O)(=O)c3ccccc3)o2)c1,0,-1,.,.,-3
Cc1ccc(NC(=S)N2CCC(c3ccc(C)cc3)C2)cc1 (stereo not drawn),-1,2,28,1.6,6
Cc1sc2ccccc2c1CNC[C@H]1O[C@@H](n2ccc(N)nc2=O)[C@H](O)[C@@H]1O,0,0,.,.,0
Cc1ccc(-c2cc(N)n(-c3ccccc3)n2)cc1,0,3,126,4.7*,11*
COc1cccc(OCc2ccc(Cn3nc(NC(=O)NCCc4ccc(OC)c(OC)c4)c4ccccc43)cc2)c1,2.2*,5.8*,.,.,2
c1cnc2nc(-c3ccc4c(c3)OCO4)cn2c1,-1,3,62,2.2,13*
CC(=O)Nc1ccc(S(=O)(=O)Nc2nc3ccccc3s2)cc1,-1,1,16,1.1,3
CCOc1ccc(C(=O)Nc2cc(C)ccn2)cc1,1,4,186*,3.7*,7
Cc1ccc2nsnc2c1NC(=O)c1cccnc1Cl,10*,-2,-7,1,-1
Cc1cccc(C(=O)NN/C=C/C(=O)c2ccccc2)c1,0,-1,.,.,5
Cc1cccc(/C=C/c2ccccc2)n1,0,5,.,.,11*
COC(=O)c1sc(NC(=O)CSc2nnnn2C)nc1C,0,5.6*,.,.,10
Cc1cc(OCC(=O)NC(C)(C)C)ccc1Cl,-1,1,1,1.3,12*
SMILES,ssDAF-12 act,hcDAF12 agonist,APP 5'UTR act,NF-kB expr up,hgDAF-12 ag
O=C(Nc1ccc(S(=O)(=O)Nc2nccs2)cc1)C1=NN(c2ccccc2)C(=O)CC1,1.2*,4,.,.,-1
COC(=O)c1ccccc1N/C=C/C(=O)c1ccc(Br)cc1,-1,0,25,1.9,9
CCOC(=O)N1CCN(C(=O)C[C@@H]2C(=O)N(Cc3ccc(OC)cc3)/C3=C/CCCCC[C@@]32C(=O)OCC)CC1,-2,-2,.,.,1
COC(=O)/C=c1/sc2nc3ccccc3n2c1=O,0,1,13,1.1,0
CCCCOc1ccc(C(=O)NC2CCCCN(Cc3ccccc3C)C2=O)cc1 (stereo not drawn),-2,-4,.,.,1
O=C(Nc1ccc(Cl)c(Cl)c1)Nc1ccccc1C(=O)O,0,4,215*,7.7*,2

# Screens: PubChem, several laboratories
